PubChem BioAssay (NCATS)
Unmarked numbers belong to inactive results. Results filed as inconclusive are left out. The source made the active and inactive calls. The call rests on the fitted dose curve; in most records, active means well fitted curve in the direction sought with a large enough effect; inconclusive means small, poorly fitted or top-dose-only effect, or another doubt; inactive means no such curve, though single readings can be large; an effect the other way counts as inactive or inconclusive.

Target: Alpha-galactosidase (Coffea arabica) (UniProt Q42656)
Sequence (Q42656 whole entry, looked up): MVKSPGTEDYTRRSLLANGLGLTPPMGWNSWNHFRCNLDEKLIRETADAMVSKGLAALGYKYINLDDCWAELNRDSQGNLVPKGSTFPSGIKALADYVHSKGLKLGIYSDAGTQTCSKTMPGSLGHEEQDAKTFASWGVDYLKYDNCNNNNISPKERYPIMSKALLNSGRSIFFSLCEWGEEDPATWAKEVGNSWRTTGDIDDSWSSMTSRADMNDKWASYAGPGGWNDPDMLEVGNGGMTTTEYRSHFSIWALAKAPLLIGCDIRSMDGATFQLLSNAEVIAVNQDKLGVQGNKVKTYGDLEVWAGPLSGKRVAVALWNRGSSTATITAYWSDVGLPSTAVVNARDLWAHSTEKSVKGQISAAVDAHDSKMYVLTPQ
Test: Counterscreen for Glucocerebrosidase Inhibitors: qHTS Assay for Coffee Bean alpha-Galactosidase at pH 4.5 (AID 957);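 further: plate controls were enzyme alone for no effect and no enzyme for full effect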
Details: purified coffee bean alpha-galactosidase, fluorogenic substrate; series mostly up to 76.9 µM; activity change, negative = inhibition: at the top concentration
Procedure, shortened: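 Fluorogenic qHTS at pH 4.5 (citrate buffer with Tween-20): 2 nM enzyme, 80 uM 4-MU-alpha-galactoside substrate, compound titrated 0.7 nM to 77 uM, 20 min room temperature. Glycine/NaOH stop; 4-MU read Ex 365/Em 440; Hill-equation AC50 against no-enzyme and enzyme controls.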

| SMILES | activity change, negative = inhibition [%] |
| --- | --- |
| Cc1ccc(=O)n(-c2ccccc2)c1 | 0.127 |
| CCCCNc1c(C(=O)OCC)c(C)nc2c1cnn2CC | -1.08 |
| C[C@]12CCC(=O)C=C1CC[C@@H]1[C@@H]2CC[C@@]2(C)[C@H]1CC[C@]2(O)C(=O)CO | -2.75 |
| CCOC(=O)Nc1ccc(NCc2ccc(F)cc2)nc1N | 1.35 |
| Brc1c(NC2=NCCN2)ccc2nccnc12 | 1.12 |
| O=C1NCN(c2ccccc2)C12CCN(CCCC(c1ccc(F)cc1)c1ccc(F)cc1)CC2 | -10 |
| Cc1ccc(C(=O)Nc2ccc(S(=O)(=O)O)c3cc(S(=O)(=O)O)cc(S(=O)(=O)O)c23)cc1NC(=O)c1cccc(NC(=O)Nc2cccc(C(=O)Nc3cc(C(=O)Nc4ccc(S(=O)(=O)O)c5cc(S(=O)(=O)O)cc(S(=O)(=O)O)c45)ccc3C)c2)c1 | -7.78 |
| Cc1ccc(N(CC2=NCCN2)c2cccc(O)c2)cc1 | -4.24 |
| Cn1c(=O)c2c(ncn2C)n(C)c1=O | 0.337 |
| CC1=C(CC(=O)O)c2cc(F)ccc2/C1=C\c1ccc(S(C)=O)cc1 (centres undefined) | 1.74 |
| Cc1cc(C(C)(C)C)c(O)c(C)c1CC1=NCCN1 | -0.675 |
| OCc1cc(C(O)CNCCCCCCOCCCCc2ccccc2)ccc1O (centres undefined) | 0.935 |
| CN(C(=O)CCCOc1ccc2[nH]c(=O)ccc2c1)C1CCCCC1 | 0.0935 |

Tested on: not listed separately
Test: MultiTox-Fluor Cytotoxicity Assay - LYMP1-003 - Dead Cells (AID 961);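 further: potency means the concentration at half of the fitted maximal effect; cells exposed to compound for 16 h at 37 °C; nearly all actives have a fitted effect of over 70% in size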
Details: LYMP1-003 lymphoblastoid cells, dead-cell protease fluorescence; series mostly up to 92.2 µM; cytotoxicity (dead cells): at the top concentration
Procedure, shortened: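 Human lymphoblastoid LYMP1-003 cells (2500/well) were treated with compounds for 16 hr at 37 C in complete medium. Dead-cell protease release was read by bis-AAF-R110 fluorescence (Ex/Em 485/520). AC50 came from Hill fits, normalized to DMSO and 15 uM tetraoctylammonium bromide.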

| SMILES | Potency |
| --- | --- |
| CN(C)c1ccc(C(=C2C=CC(=[N+](C)C)C=C2)c2ccc(N(C)C)cc2)cc1 | 10 µM (active) |
| CCCCCCCCCCCCCCCC[n+]1ccccc1 | 20 µM (active) |
| CC[n+]1c(-c2ccccc2)c2cc(N)ccc2c2ccc(N)cc21 | 39.8 µM (active) |

Tested on: not listed separately
Test: Cell Viability - LYMP1-003 - Assay at 40 hr (AID 964); further: potency means the concentration at half of the fitted maximal effect; nearly all actives have a fitted effect of over 60% in size
Details: LYMP1-003 lymphoblastoid viability; series mostly up to 92.2 µM; activity change, negative = cytotoxic: at the top concentration
Procedure, shortened: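 Viability is taken as cellular ATP, read by CellTiter-Glo luminescence after 40 h of compound exposure at 37 C. Cells: human lymphoblastoid line LYMP1-003 at 2500/well; AC50 values derived by Hill-equation fitting of concentration-response data.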

| SMILES | Potency |
| --- | --- |
| Oc1ccc(Cl)cc1Cc1cc(Cl)ccc1O | 25.1 µM (active) |
| CC[n+]1c(-c2ccccc2)c2cc(N)ccc2c2ccc(N)cc21 | 6.31 µM (active) |
| Oc1ccc(Cl)cc1Sc1cc(Cl)ccc1O | 31.6 µM (active) |
